Bioassay records (PubChem BioAssay)
PNC inhibitor: perinucleolar compartment assembly inhibition; PC3M PTB-GFP, PNC prevalence imaging, 16 h; active compounds read low; activity change (PNC), negative = inhibition, % at 10 µM; 140,000 tested, 3.1% active; AID 2417;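 active = readout at or below -70, meaning at least 70% loss of cells showing the perinucleolar compartment, a nuclear body marking cancer cells; inconclusive = readout between -30 and a set limit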;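 also: plate controls were DMSO wells for no effect and camptothecin positive control wells for full effect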
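Compounds are pinned in duplicate onto adhered PC3M cells stably expressing GFP-tagged PTB and incubated 16 h at 37 C. Cells are then fixed, nuclei stained with Hoechst, and PNC-positive cells counted.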
NPSR antag: blocks cAMP signaling of the human neuropeptide S receptor | Q6W5P4 | CHO-NPSR cells, cAMP TR-FRET, antagonist mode | Potency, µM (series often up to 38.3 µM), inactives show top-dose activity change, negative = inhibition, most hits filed as inhibitors | 220,000 tested, 1% active | AID 1461; also: potency is read from the fitted curve at half-maximal effect; nearly all actives have a fitted effect of over 50% in size
Target sequence (Q6W5P4 whole entry, looked up): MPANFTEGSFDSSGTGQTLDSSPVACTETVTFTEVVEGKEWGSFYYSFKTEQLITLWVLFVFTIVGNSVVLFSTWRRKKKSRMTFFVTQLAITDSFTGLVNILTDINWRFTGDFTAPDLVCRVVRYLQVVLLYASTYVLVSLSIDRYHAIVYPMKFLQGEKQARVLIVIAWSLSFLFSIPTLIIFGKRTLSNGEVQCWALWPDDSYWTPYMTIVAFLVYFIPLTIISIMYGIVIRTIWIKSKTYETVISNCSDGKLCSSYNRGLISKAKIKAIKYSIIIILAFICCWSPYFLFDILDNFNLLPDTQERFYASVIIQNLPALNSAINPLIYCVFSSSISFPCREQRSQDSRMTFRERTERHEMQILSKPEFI
ALDH1A1 block: ALDH1A1 (human) enzyme inhibition. P00352. Purified ALDH1A1, NADH fluorescence, propionaldehyde substrate. Potency, µM (doses to about 75.3 µM), without a hit: at the top dose activity, negative = inhibition, hits mostly inhibitors. 220,000 tested, 7.3% active. AID 1030; active = well fitted inhibition curve with a large enough effect, not every such curve was filed as active; inconclusive = small, poorly fitted or top-dose-only effect, or another doubt; inactive = no such curve, though single readings can be large or run the other way;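 also: potency is read from the fitted curve at half-maximal effect; plate controls were no enzyme wells and a reference inhibitor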
HPGD block: blocks human HPGD enzyme activity. P15428. purified HPGD, NADH fluorescence kinetic, PGE2 substrate. Potency, µM, inactives show top-dose activity change, negative = inhibition, most hits filed as inhibitors. 150,000 tested, 4.3% active. AID 894; active = well fitted inhibition curve with a large enough effect, not every such curve was filed as active; inconclusive = small, poorly fitted or top-dose-only effect, or another doubt; inactive = no such curve, though single readings can be large or run the other way; also: potency is read from the fitted curve at half-maximal effect
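20 nM HPGD preincubated 15 min at room temperature with compound in 50 mM Tris-HCl pH 8, 0.01% Tween 20. Started with 1 mM NAD+ and 30 uM prostaglandin E2; NADH fluorescence (360/450 nm) read 5 times over 30-s intervals, last minus first.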
IMPase cell inh: membrane-permeable compound that blocks inositol monophosphatase; P97697; inhibition (IP1 accumulation), % at 46.1 µM; AID 901; 120,000 tested, under 10 active; CHO-M1 cells, IP1 accumulation, HTRF TR-FRET ratio; active = well fitted curve in the direction sought with a large enough effect in the signal ratio, not every such curve was filed as active; inconclusive = small, poorly fitted or top-dose-only effect, or a change in a side signal; inactive = no such curve, though single readings can be large or run the other way; the % refers to the signal ratio;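 also: cells stimulated with carbachol in lithium chloride buffer; plate controls were DMSO basal wells for no effect and reference inhibitor wells for full effect; higher means more IMPase inhibition seen as more IP1 and lower FRET ratio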
Target sequence (P97697 whole entry, looked up): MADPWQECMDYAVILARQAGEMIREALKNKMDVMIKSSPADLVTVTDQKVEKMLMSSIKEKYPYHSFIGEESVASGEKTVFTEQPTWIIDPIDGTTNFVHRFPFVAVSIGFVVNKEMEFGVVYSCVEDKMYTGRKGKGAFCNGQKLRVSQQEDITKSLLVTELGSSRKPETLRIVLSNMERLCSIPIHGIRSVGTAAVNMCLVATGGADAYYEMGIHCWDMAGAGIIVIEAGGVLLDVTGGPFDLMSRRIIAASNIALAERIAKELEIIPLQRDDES
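Cellular IMPase inhibition is scored as a rise in cytosolic IP1, detected by competitive TR-FRET between d2-labelled IP1 and a europium anti-IP1 antibody. M1-expressing CHO cells were stimulated with carbachol for 30 min at 37C, with lithium (50 mM LiCl) present in the buffer.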
IMPase Li cell: membrane-permeable IMPase blocker, potentiated with lithium. CHO-M1 cells, IP1 TR-FRET (IP-One), carbachol + lithium. Potency, µM (doses to about 59.4 µM), without a hit: at the highest dose activity, negative = IMPase inhibition, actives largely listed as inhibitors. 210,000 tested, 0.35% active. AID 1457;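 also: IP1 builds up when IMPase is blocked and the TR-FRET signal falls; potency is read from the fitted curve at half-maximal effect; plate controls were basal vehicle for no effect and high inhibitor control for full effect; nearly all actives have a fitted effect of over 50% in size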
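Concentration–response in CHO-M1 cells, lithium-potentiated; 30 min at 37C. IP1 detected by competitive TR-FRET after 10 min lysis at RT. Hill-fitted AC50.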
Starred values were filed as active, the others as inactive; ? = inconclusive; . = not tested or not shown; [ ] = another dose, or the depositor's remark. Only some compounds are listed: those with a hit (about 11% of all), similar ones and a draw of the others. Unless noted, calls follow the shape of the dose curve; as a rule, active = well fitted curve in the direction sought with a large enough effect; inconclusive = small, poorly fitted or top-dose-only effect, or another doubt; inactive = no such curve, though single readings can be large; an effect the other way counts as inactive or inconclusive. Unless noted, % is scaled to controls: 0 for no effect and ±100 for the full control effect.

SMILES | PNC inhibitor | NPSR antag | ALDH1A1 block | HPGD block | IMPase cell inh | IMPase Li cell
Cc1cc(C)nc(NS(=O)(=O)c2ccc(NC(=O)CSc3nc4ccccc4[nH]3)cc2)n1 | 0 | 17% | 20µM* | -5% | . | 0%
c1ccc2c(c1)OCC(c1csc3ncnc(N4CCOCC4)c13)O2 (stereo not given) | -21 | -3%[46.1 µM] | -1% | -5% | 0 | 1%[38.3 µM]
COc1cc(-n2c(=O)c3ccccc3n(CC(=O)c3ccc(Br)cc3)c2=O)cc(OC)c1OC | . | -31% | -2% | . | . | 22µM*
O=[N+]([O-])c1ccc(Cl)c(CNc2ncnc3c2ncn3[C@@H]2CCCCO2)c1 | . | . | -9%[13.5 µM] | 3.5µM* | . | 8%
Cc1nc2ncnn2c(C)c1CCC(=O)N1CCc2ccccc2C1 | 4 | -13%[46.1 µM] | 2.2µM* | -6% | 1 | ?
Cc1ccc(C2=C(Cl)C(=O)C(c3ccc(C)cc3)=C(Cl)C2=O)cc1 | . | . | -3%[13.5 µM] | 2.2µM* | . | -2%
COc1ccc(/C=N/NC2=NCCCCC2)cc1 | 3 | -5%[46.1 µM] | ? | 13µM* | 12 | 24%[38.3 µM]
Cc1n[nH]c(C)c1C(=O)CC1(O)C(=O)N(Cc2ccccc2)c2ccc(Br)cc21 (stereo not given) | ? | -25%[46.1 µM] | 10µM* | -12% | 9 | 25%[38.3 µM]
O=C(c1ccncc1)c1ccc(N2CCN(C3CC(=O)N(Cc4ccccc4)C3=O)CC2)cc1 (stereo not given) | 22 | -5%[46.1 µM] | -11% | -12% | 5 | 15%[38.3 µM]
Cc1cc(C)nc(SCc2ccc(C(=O)N/N=C/c3cccnc3)cc2)n1 | . | -7% | 16% | . | . | 6%
O=C(/C=C/c1ccccc1)NC(=S)Nc1ccc(N2CCOCC2)c(Cl)c1 | 21 | -16%[46.1 µM] | 1% | . | 9 | .
COC(=O)c1ccc(C23CC4(C2)[C@H](CN(Cc2cccnc2)[C@@H]4c2ccccc2)C3c2ccc(C(F)(F)F)cc2)cc1 (stereo not given in full) | . | -40% | 13% | -10% | . | -3%
O=C(NCc1cccs1)c1ccc(N2CCCC2=O)cc1 | -20 | 1%[46.1 µM] | 2% | 20µM* | -3 | 18%[38.3 µM]
Cc1cc(NC(=O)CCCN2C(=O)c3cccc4cccc(c34)C2=O)no1 | . | -1% | ? | . | . | 4%
COC(=O)c1ccc(NC(=S)NC(=O)c2c(Cl)cnn2C)cc1 | 61 | -47% | 2% | -48% | . | -5%
N#Cc1c(NC(=O)c2cc([N+](=O)[O-])ccc2N2CCOCC2)sc2c1CCCC2 | 48 | -6% | -7% | 28µM* | . | 1%
Cc1ccc(CCNC(=O)C2CCN(S(=O)(=O)c3cccc4nsnc34)CC2)cc1 | 7 | -7%[46.1 µM] | 2% | -6% | -10 | -2%
CNC(=O)c1cc2cccc(OC)c2oc1=O | ? | 6%[46.1 µM] | -14% | -11% | 15 | -7%
C/C(CC(=O)Nc1ccc2c(c1)OCO2)=N\NC(=O)C(c1ccccc1)c1ccccc1 | 24 | -6% | 3.2µM* | -7% | . | 0%
COc1cccc2oc(-c3ccccc3)cc(=O)c12 | . | . | ? | ? | 3 | 17%
Cc1cc(NC(=O)/C=C/C(=O)N(CC(=O)NC2CCCC2)c2cccc3ccccc23)no1 | . | -22% | 2µM* | . | . | 19%
Cc1cccc2c1CC(C)(C)NC2=C(C#N)C#N | -15 | 9% | ? | -5% | -4 | -1%
O=C(NCCc1ccccc1)C1CCN(S(=O)(=O)N2CCCCCC2)CC1 | . | -2% | 7.1µM* | . | . | 8%
O=C(CSc1nc2ccccc2s1)Nc1cc(S(=O)(=O)N2CCOCC2)ccc1O | -4 | -15%[46.1 µM] | 1% | 13µM* | 7 | 1%
O=C(Nc1ccc(Cl)c(Cl)c1)Nc1nccs1 | . | -8% | . | . | . | .
SMILES | PNC inhibitor | NPSR antag | ALDH1A1 block | HPGD block | IMPase cell inh | IMPase Li cell
COc1ccc(NCc2cc3ccccc3[nH]c2=O)cc1 | ? | -14%[46.1 µM] | 7.9µM* | . | 12 | .
N#Cc1c(NC(=O)C2CCCO2)sc2c1CCCCCC2 (stereo not given) | -26 | -8% | 14µM* | ? | . | 13%
O=C(OCc1nnc(-c2ccccc2)o1)c1cc(F)c(F)cc1Cl | . | -1% | 6% | . | . | -10%
O=C(c1ccc(N2CCN(C3CC(=O)N(Cc4cccs4)C3=O)CC2)cc1)c1cccnc1 (stereo not given) | . | -11% | 3.2µM* | . | . | 12%
CC(C)COC(=O)NCCCOC(=O)Nc1ccccc1 | 4 | -22%[46.1 µM] | 22µM* | -11% | 0 | 0%[38.3 µM]
CCN(CC)C(=O)C1CCN(c2ncnc3c2cnn3-c2ccc(C)cc2C)CC1 | -24 | ? | 10µM* | 22µM* | 3 | 12%[38.3 µM]
Cc1ccc(N(CC2=NCCN2)c2cccc(O)c2)cc1 | ? | -1%[46.1 µM] | -14% | 2% | 6 | -1%[38.3 µM]
CC(=O)N1CCN(Cc2nc3cc(NC(=O)c4ccc(Cl)cc4)ccc3n2C)CC1 | -6 | 0%[46.1 µM] | 13% | -15% | 4 | -4%[38.3 µM]
O=C(CSc1nnnn1-c1ccccc1F)NNC(=O)c1ccco1 | . | -7% | 14µM* | . | . | 1%
CCS(=O)(=O)n1nc(C(=O)N2CCOCC2)nc1N | ? | 15%[46.1 µM] | 2% | -10% | -2 | 11%[38.3 µM]
CCCCC(CC)CNC(=O)CC1Nc2c3ccccc3nc(=S)n2C1=O (stereo not given) | . | -35% | 13% | . | . | 13µM*
CCCCS(=O)(=O)Nc1ccc(Cc2ccncc2)cc1 | -16 | -4%[46.1 µM] | 12% | 16µM* | 3 | 26%[38.3 µM]
O=C(O)C1CSC(c2ccc(O)c([N+](=O)[O-])c2)N1 (stereo not given) | . | 13% | 9% | . | . | -1%
O=C1N=C(N2CCN(Cc3ccccc3)CC2)S/C1=C/c1cccs1 | . | 19% | . | . | . | .
Cc1cccc(C)c1N1CCN(C(=O)Cn2cncn2)CC1 | . | 12% | 13µM* | . | . | 6%
COc1ccccc1-n1c(CNC(=O)COc2ccccc2)n[nH]c1=S | 1 | -13%[46.1 µM] | 2.2µM* | ? | -1 | 29%[38.3 µM]
CCOC(=O)c1c(C)[nH]c(C)c1C(=O)COC(=O)/C=C/c1cccc(C(F)(F)F)c1 | -15 | -18% | -5% | -10% | . | 1%
CC(=O)NC(Cc1ccc(F)cc1)C(=O)NC1CCN(c2nnnn2-c2ccccc2)CC1 (stereo not given) | -1 | 2%[46.1 µM] | 1µM* | -13% | -3 | 34%[38.3 µM]
c1ccc(C(c2nnnn2Cc2ccco2)N2CCN(c3nc4ccccc4s3)CC2)cc1 (stereo not given) | 37 | -30% | 3% | -15% | 13 | 13%
Cc1cc(OCCn2cc(C(=O)c3ccco3)c3ccccc32)ccc1Cl | . | . | . | . | 4 | .
CCOC(=O)c1c(NC(=O)Cn2nc(C(F)F)cc2C(F)F)sc(C)c1C | 37 | -15%[46.1 µM] | ? | ? | -7 | 12%[38.3 µM]
CC(=O)Nc1nnc(CSCc2ccc(F)cc2)s1 | . | -5% | . | . | . | .
